Test results taken from PubChem BioAssay AID652023 (National Center for Advancing Translational Sciences (NCATS), 2013).
This is one part of the list. Results filed as inconclusive are left out. Active and inactive are the calls of the source. The call rests on the fitted dose curve; in most records, active means well fitted inhibition curve with a large enough effect; inconclusive means small, poorly fitted or top-dose-only effect; inactive means flat fitted curve, though single readings scatter.

Molecular target: Thioredoxin reductase 1, cytoplasmic (Rattus norvegicus) (UniProt O89049)
Test: qHTS Assay for Inhibitors of Mammalian Selenoprotein Thioredoxin Reductase 1 (TrxR1): Hit Validation in Primary Screen
Conditions: recombinant TrxR1, NADPH fluorescence consumption, selenite substrate
Source text: The selenoprotein thioredoxin reductase (TrxR; EC 1.8.1.9) is a FAD containing homodimeric pyridine nucleotide-disulfide oxidoreductase with many cellular roles. Together with NADPH and its prime substrate thioredoxin (Trx), the enzyme forms the core of the Trx system. The mammalian Trx system exerts a wide spectrum of functions including redox regulation, antioxidant defense, regulation of transcription factors as well as support of cell growth and replication. Many of these functions involve the reduction of Trx, which may subsequently reduce a number of different substrates including ribonucleotide reductase, peroxiredoxins or NFkB. […]
Assay protocol: 2 uL of reagents (buffer in column 4 as negative control and 90 nM rTrxR1 in columns 1-3 and 5-48) were dispensed into Greiner black solid-bottom 1,536-well assay plates, followed by 1 uL of NADPH (400 uM final concentration) to each well. […] The plate was immediately transferred to a ViewLux high-throughput CCD imager (PerkinElmer), wherein kinetic measurements of NADPH fluorescence (Ex 340 nm, Em 450 nm) were acquired (8 minute kinetic read). Read 1 was utilized to assess the capacity of a compound to serve as an rTrxR1 substrate, i.e. a decrease in NADPH fluorescence compared to the no-compound background is an indication of a substrate behavior for that particular compound. […]

Chain of Thioredoxin reductase 1, cytoplasmic (Rattus norvegicus) (O89049 whole entry, looked up): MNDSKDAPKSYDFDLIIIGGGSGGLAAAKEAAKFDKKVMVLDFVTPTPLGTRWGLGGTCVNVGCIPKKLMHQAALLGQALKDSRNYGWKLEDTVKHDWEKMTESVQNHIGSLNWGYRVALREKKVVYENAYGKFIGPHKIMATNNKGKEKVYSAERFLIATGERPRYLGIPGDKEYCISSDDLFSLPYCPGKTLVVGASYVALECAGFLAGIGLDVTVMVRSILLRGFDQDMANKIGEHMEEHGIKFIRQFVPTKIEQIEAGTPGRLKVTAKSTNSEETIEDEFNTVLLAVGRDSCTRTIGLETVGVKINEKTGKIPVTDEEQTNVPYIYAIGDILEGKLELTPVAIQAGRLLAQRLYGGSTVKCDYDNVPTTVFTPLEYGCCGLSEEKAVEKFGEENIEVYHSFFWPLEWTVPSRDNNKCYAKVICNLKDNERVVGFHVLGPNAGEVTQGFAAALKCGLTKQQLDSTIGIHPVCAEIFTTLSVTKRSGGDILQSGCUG

`CC1CCN(C(=O)c2ccc(S(=O)(=O)Cc3cc(F)ccc3F)c([N+](=O)[O-])c2)CC1` was tested, and the Potency was 2380 nM (active).
